The entries come from a sample that favours hits as a whole.
Shiga toxin inh: blocks Shiga toxin action in Vero cells; Vero cells, Shiga toxin protein synthesis inhibition reporter; 290,000 compounds, 9.2% hits; inhibition, % at 38.7 µM; in the data active = inhibition mostly above about 28%, no sharp cut-off; inactive = mostly below about 43%; note: 0% is about no effect
Lassa entry inh: inhibitors of Lassa virus binding or cell entry | Potency, µM (doses to about 37.9 µM), inactives show at the highest dose activity change, negative = inhibition, usual class: inhibitors | 300,000 compounds, 1.2% hits | Lassa virus pseudotype entry inhibition, cell reporter; calls by dose curve; tested in HEK293 cells; note: potency is the fitted concentration of half-maximal effect; % is set by controls: 0 for no effect and ±100 for the full control effect; nearly all actives have a fitted effect of over 50% in size
Cycloheximide cs: counter-screen for Shiga toxin inhibitors: cycloheximide protein synthesis inhibition; cell reporter, cycloheximide protein synthesis inhibition counterscreen; max response, %; 300,000 compounds, 12% hits; in the data active = max response mostly above about 13%, no sharp cut-off; inactive = mostly below about 14%; note: read at 38.3 µM for the half of the compounds with a filed dose; 0% is about no effect
MARV entry inh: blocks Marburg virus binding to or entry into cells; 300,000 compounds, 1.8% hits; Marburg virus pseudotyped entry inhibition, cell reporter; Potency, µM (series often up to 37.8 µM), inactives show at the highest dose activity change, negative = inhibition, hits mostly inhibitors; calls by dose curve; tested in HEK293 cells; note: potency is the fitted concentration of half-maximal effect; % is set by controls: 0 for no effect and ±100 for the full control effect
Vaccinia mCherry: vaccinia inhibition (mCherry reporter) | 310,000 compounds, 0.63% hits | Vaccinia virus mCherry reporter infection, fluorescence | Potency, µM (top dose mostly 36.5 µM), inactives show at the highest dose activity change, negative = inhibition, hits mostly inhibitors; calls by dose curve; tested in A549 cells; note: potency is the fitted concentration of half-maximal effect; % is set by controls: 0 for no effect and ±100 for the full control effect; nearly all actives have a fitted effect of over 35% in size
Vaccinia Venus: vaccinia inhibition (Venus reporter); Vaccinia virus Venus reporter expression, fluorescence; Potency, µM (highest dose often 36.5 µM), inactives show at the highest dose activity change, negative = inhibition, actives largely listed as inhibitors; 330,000 compounds, 0.46% hits; AID 720580; calls by dose curve; tested in A549 cells; note: potency is the fitted concentration of half-maximal effect; % is set by controls: 0 for no effect and ±100 for the full control effect; nearly all actives have a fitted effect of over 30% in size
* marks the source's active call; other numbers are inactive results; i = inactive; ? = inconclusive; / = not tested or not shown; + = active, no number; [ ] = another dose, or the depositor's remark.

SMILES | Shiga toxin inh | Lassa entry inh | Cycloheximide cs | MARV entry inh | Vaccinia mCherry | Vaccinia Venus
Cc1ccc2c(Cl)cc(Cl)c(OCC(=O)N3CCCC3)c2n1 | 67* | 9% | 35* | 15% | i | -8%
COc1ccc(-c2nn3c(-c4ccccc4C)nnc3c3ccccc23)cc1 | / | ? | / | 9%[46.1 µM] | ? | -28%
Cc1ccc(NC(=S)/C(=C(\[O-])c2ccc(F)cc2)[n+]2ccccc2)cc1 | 36 | 2% | 21* | -19%[46.1 µM] | 0% | 9%
O=C1Cc2ccccc2N1c1ccccc1 | -7 | 1% | -2 | 1% | / | /
Cc1c(C(=O)Nc2ccc(F)cc2)nnn1-c1cccc(C(F)(F)F)c1 | 49* | ? | 47* | -1%[46.1 µM] | -17% | -20%
COC(=O)c1sccc1NC(=O)Nc1ccc(Cl)c(Cl)c1 | 23 | -7% | 27* | ? | / | -20%
CC(C)(C)n1cnc2cc(NC(=O)c3ccc(Cl)cc3)ccc21 | 92* | ? | 33* | ? | ? | -21%
CCOC(=O)c1c(NC(=O)c2ccco2)sc(C(=O)N2CCCC2)c1C | -16 | -6% | 3 | -12% | / | /
Cc1ccc(-c2nc3ccc(Cl)cc3n2OC(C)C(=O)O)cc1 (centres undefined) | 83* | / | 36* | / | / | /
CC(C)(C)c1ccc(C(=O)NC(=S)NCc2cccnc2)cc1 | + | ? | 45* | ? | -13% | -24%
CCOC(=O)Cc1csc(NC(=O)c2ccc(C)cc2)n1 | 91* | / | 34* | -3%[46.1 µM] | -21% | -13%
Cc1cccc(OCc2nnc(-c3ccccc3)o2)c1 | / | 14%[46.1 µM] | / | 10%[46.1 µM] | -1% | -3%
CC(C)(C)c1ccc(C(=O)OCC(=O)NC2CC2)cc1 | / | -1% | / | 1%[46.1 µM] | ? | -7%
CC(=O)c1cccc(N=Nc2c(C)[nH]c3ccccc23)c1 | 93* | 17% | 50* | -15% | -19% | -11%
Cc1cccc(C)c1NC(=S)N/N=C/c1ccc(C(=O)O)cc1 | -1 | 15% | 0 | 17%[46.1 µM] | i | -14%
Cc1ccc(NC(=O)c2c(C)cc(C)nc2SCC(=O)Nc2ccc(Br)cc2)cc1 | / | -5%[46.1 µM] | / | ? | i | -18%
COc1ccccc1CCC(=O)N1CCOc2c(cc(-c3cnc4ccccc4c3)cc2OC)C1 | / | / | / | / | -12% | -7%
CCCCc1c(C)c2cc(C)ccc2[nH]c1=O | 18 | 6% | -3 | 9% | / | /
CCOc1c(Br)cc(/C=N\NC(=O)c2ccccc2)cc1OC | + | 12% | 32* | ? | i | 2%
NC(=O)CSc1nnc(-c2ccc(S(=O)(=O)N3CCCC3)cc2)o1 | -4 | -8% | -1 | -2% | ? | 3.2µM*
O=C(Nc1ccn(CCCNCC(c2ccccc2)c2ccccc2)c(=O)n1)OCc1ccccc1 | / | / | / | / | 13µM* | 11µM*
NC(=O)c1sc2nc3c(cc2c1N)CCCCCC3 | 52* | 9% | 31* | 16%[46.1 µM] | -29% | -31%
COCc1nc2oc3ccc(F)cc3c(=O)c2cc1C(=O)OC | 3 | 18% | 14 | ? | i | -10%
CC(C)n1c(=O)c2oc3ccccc3c2n(Cc2ccccc2F)c1=O | / | 15%[46.1 µM] | / | / | -17% | -10%
CC(C)=NNc1nc2sc3c(c2c(=O)[nH]1)CC(C)(C)OC3 | -13 | 7.1µM* | 10 | -4% | -15% | -15%
SMILES | Shiga toxin inh | Lassa entry inh | Cycloheximide cs | MARV entry inh | Vaccinia mCherry | Vaccinia Venus
CC(=Nc1ccccc1C)C1=C(O)CSC1=O | -6 | 13% | 1 | 23% | -2% | -1%
CC1CCN(C(=O)c2cccc(NC(=O)c3nsc4ccccc34)c2)CC1 | / | ? | / | / | -3% | -6%
CC(=O)c1cccc(NC(=O)CSc2nc3ccccc3nc2Cc2ccc(F)cc2)c1 | / | -1%[46.1 µM] | / | / | -23% | -23%
O=C(c1ccc([N+](=O)[O-])o1)N1CCc2ccccc21 | 38* | -12% | 14* | ? | ? | ?
CCOC(=O)c1ccc(CSC(=N)N)o1 | -3 | / | 2 | / | -10% | 0%
O=c1cc(CSc2ccc(Cl)cc2)nc(-c2ccccn2)[nH]1 | 3 | / | -2 | / | ? | ?
CC1CCN(CCCOc2ccc(OCc3ccccc3)cc2)CC1 | 81* | 10% | 24* | ? | -24% | -9%
Cc1ccc2nc(C)/c(=N\O)c(C)nc2c1 | 86* | 10% | 23* | 2% | / | /
COCCN1C(=O)c2oc3ccc(C)cc3c(=O)c2C12C(=O)N(C)c1ccccc12 (centres undefined) | / | 26%[46.1 µM] | / | 0%[46.1 µM] | -13% | -11%
CCOC(=O)C(C)N1C(=O)S/C(=C/c2cc(C)n(-c3ccncc3)c2C)C1=O (centres undefined) | 21 | / | 18* | / | ? | ?
O=C(NCc1ccc2c(c1)CCN2C(=O)c1ccccc1)c1cc2ccccc2[nH]1 | / | -20%[46.1 µM] | / | / | -7% | -14%
CCOC(=O)c1[nH]c2ccccc2c1NC(=S)Nc1ccccc1 | 28 | 17% | 23* | ? | -15% | -9%
O=c1cc(Cl)[nH]c(=O)n1CCNc1ncc(C(F)(F)F)cc1Cl | 94* | ? | 36* | -11% | / | -3%
Cc1cnc(C)c(-c2cccc3c2OC(CNC(=O)/C=C/c2ccncc2)C3)n1 (centres undefined) | / | / | / | / | -12% | 1%
CCCCOc1ccc(CNC(=O)CCCN2C(=O)CSc3c2c(C)nn3-c2ccccc2)cc1 | / | ? | / | / | -21% | -15%
CCSc1nc(O)c([C@H]2OC(=O)c3c2ccc(OC)c3OC)c(=O)n1-c1ccccc1 | / | / | / | 0% | / | /
COc1ccccc1OCCn1cc(/C=N/NC(N)=S)c2ccccc21 | -3 | / | -2 | / | ? | 1.3µM*
O=C(CSc1nnc(-c2cccnc2)o1)Nc1nccs1 | / | ? | / | 8% | -15% | -5%
CCc1ccc(-c2cc(-c3n[nH]c(=S)n3CC)c3ccccc3n2)cc1 | 41* | ? | 32* | -17% | / | /
Cc1cc(C)cc(NS(=O)(=O)c2ccc3[nH]cc(C(=O)NCc4ccccc4Cl)c(=O)c3c2)c1 | / | ? | / | / | -16% | -23%
COCCNC(=O)CSc1nc(-c2ccccc2)cs1 | 45* | -1% | 25* | 24% | / | /
C/C(=N\Nc1cccc(Cl)c1)C1(C)N(O)C(C)(C)C(c2ccco2)=[N+]1[O-] (centres undefined) | 74* | / | 30* | / | / | /
COc1cc(C(=S)N2CCOCC2)cc(OC)c1O | -14 | 4% | -1 | 16%[46.1 µM] | -14% | -11%
c1ccc(CSc2nnc3c(n2)OC(c2ccco2)Nc2ccccc2-3)cc1 (centres undefined) | 86* | ? | 26* | -13%[46.1 µM] | -17% | -9%
